High-throughput results: PubChem, National Center for Advancing Translational Sciences (NCATS)
HT1080-NT tox: kills 2HG-producing HT-1080-NT fibrosarcoma cells; Potency, µM (series often up to 46.1 µM), inactives show top-dose activity, negative = less viability, usual class: cytotoxic; HT-1080-NT fibrosarcoma viability, CellTiter-Glo ATP luminescence, 48 h; AID 686970; actives 1.6% (n = 360,000);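 note: NT is the 2HG producing partner of a matched IDH1 knockdown line; potency is the fitted concentration of half-maximal effect; 0% = DMSO-treated cells and -100% = media-only wells without cells; nearly all actives have a fitted effect of over 55% in size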
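Toxicity toward the 2HG-producing NT line was scored as %Activity, normalised to DMSO and no-cell wells, from CellTiter-Glo luminescence after 48 hours' treatment.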
IL-1B inflam inh: blocks inflammasome-driven IL-1 beta release. THP-1 LPS/ATP IL-1B secretion, AlphaLISA, 16 h; hits give low values. activity change, % at 57.5 µM. actives 4.7% (n = 360,000); in the data active = activity change below about -50%; inconclusive = mostly about -30% to -49%
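Secreted IL-1B measured by AlphaLISA bead assay after 16 h compound exposure of THP-1 cells; compounds (final up to 57.5 uM) added 1 h before LPS (250 ng/mL) and ATP (1.25 mM) stimulation; lower signal means less secretion.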
TDP1 cell noCPT: qHTS for Inhibitors of human tyrosyl-DNA phosphodiesterase 1 (TDP1): qHTS in cells in absence of CPT. DT40 Tdp1-/- hTDP1 cells, no CPT, ATP luminescence, 48 h. Potency, µM (top dose mostly 46.2 µM), without a hit: top-dose activity change, negative = growth inhibition, hits mostly inhibitors. actives 15% (n = 420,000); note: potency is the fitted concentration of half-maximal effect; nearly all actives have a fitted effect of over 55% in size
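DT40 Tdp1-/-;hTDP1 cells, no CPT (DMSO vehicle only), 400 cells/well; compounds pin-transferred; ≥48 hr, 37 °C; CellTiter-Glo 30 min RT dark, luminescence read.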
DT40 TDP1 CPT: DT40-hTDP1 cell growth loss with CPT; chicken DT40 Tdp1-/-;hTDP1 cells + 20 nM CPT, ATP luminescence, 48 h; Potency, µM (titrated, usually from 46.2 µM), for the others: top-dose activity change, negative = growth inhibition, usual class: inhibitors; AID 686979; actives 12% (n = 420,000); note: potency is the fitted concentration of half-maximal effect; nearly all actives have a fitted effect of over 55% in size
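Chicken DT40 Tdp1-/- cells complemented with human TDP1, 400 cells/well, exposed to compounds plus 20 nM camptothecin for at least 48 h at 37 C; viability read as ATP content by CellTiter-Glo luminescence.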
HT1080 IDH1KD tx: kills HT-1080 cells with IDH1 knockdown; HT-1080 IDH1 knockdown viability, ATP luminescence, 48 h; Potency, µM (top dose mostly 46.1 µM), for the others: top-dose activity, negative = toxicity, most hits filed as cytotoxic; actives 2% (n = 360,000); AID 686971;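 note: potency is the fitted concentration of half-maximal effect; 0% = DMSO wells and -100% = cell-free medium wells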
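Knockdown cells (IDH1KD HT-1080) received compounds 2 h after plating at 750 cells/well and were kept 48 h at 37 °C in 5% FBS RPMI. A CellTiter-Glo luminescence read gave % activity for curve fitting.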
ELG1 DNA repair: ELG1-dependent DNA repair inhibition; HEK293T ELG1-luciferase reporter, luminescence, 16 h; DNA damage induced by 5-fluorouridine; Potency, µM (titrated, usually from 46.1 µM), for inactives: at the top dose activity change, negative = inhibition, actives largely listed as inhibitors; actives 2.3% (n = 330,000); AID 504467; note: potency is the fitted concentration of half-maximal effect; nearly all actives have a fitted effect of over 55% in size
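HEK293T cells expressing luciferase-tagged ELG1 (2,000/well) received 5-Fluorouridine plus compound or DMSO for 16 hr at 37 °C. Luciferase was read by ONE-Glo luminescence after 30 min at room temperature.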
* marks the source's active call; other numbers are inactive results. Rows were chosen to be rich in hits. Some 19% of all compounds tested hit in one or more screens of this group. Unless noted, calls come from the whole dose curve; as a rule, active = well fitted curve in the direction sought with a large enough effect; inconclusive = small, poorly fitted or top-dose-only effect, or another doubt; inactive = no such curve, though single readings can be large; an effect the other way counts as inactive or inconclusive. Unless noted, % is set by controls: 0 for no effect and ±100 for the full control effect.

For CCN(CC)CCNS(=O)(=O)c1ccc2c3c(cccc13)C(=O)N2 the results were HT1080-NT tox inconclusive, IL-1B inflam inh -2, TDP1 cell noCPT 15µM*, DT40 TDP1 CPT inconclusive, HT1080 IDH1KD tx -28% and ELG1 DNA repair -15%.
`COc1ccc(N2CCN(CC(=O)Nc3ccccc3C(=O)NCc3ccccc3)CC2)cc1` gave HT1080-NT tox -13%, IL-1B inflam inh 3, TDP1 cell noCPT 18µM*, DT40 TDP1 CPT 15µM*, HT1080 IDH1KD tx -9% and ELG1 DNA repair 7.1µM*.
COc1cc(OC)cc(C(=O)c2c(C)c(C#N)c3ccccn23)c1 was read as HT1080-NT tox inconclusive, IL-1B inflam inh 30, TDP1 cell noCPT 2.3µM*, DT40 TDP1 CPT 2.3µM*, HT1080 IDH1KD tx 12% and ELG1 DNA repair -15%.
COc1cc2c(C(=O)N3CCN(c4cccc(Cl)c4)CC3)cn(C)c(=O)c2cc1OC was read as HT1080-NT tox inconclusive, IL-1B inflam inh 2, TDP1 cell noCPT 3.7µM*, DT40 TDP1 CPT 5.2µM*, HT1080 IDH1KD tx 12µM* and ELG1 DNA repair inconclusive.
Screening O=S(=O)(c1cccc(-c2nnc(SCc3nc4ccccc4s3)o2)c1)N1CCOCC1 returned HT1080-NT tox 0%, IL-1B inflam inh -19, TDP1 cell noCPT inconclusive, DT40 TDP1 CPT 18µM*, HT1080 IDH1KD tx 2% and ELG1 DNA repair inconclusive.
For CCOc1ccc(NC(=O)N2CC=C(c3c[nH]c4ccccc34)CC2)cc1 the results were TDP1 cell noCPT 2.3µM* and DT40 TDP1 CPT 3.7µM*.
`O=C(OCC(=O)N1CCN(C(=O)c2ccco2)CC1)c1ccccc1C(=O)c1ccccc1` gave HT1080-NT tox 8%, IL-1B inflam inh -1, TDP1 cell noCPT -16%, DT40 TDP1 CPT -27%, HT1080 IDH1KD tx 8% and ELG1 DNA repair -6%.
For CN(C)c1cccc(C(=O)N2CCCC(CCC(=O)NCc3ccccc3F)C2)c1 (stereo not drawn) the results were HT1080-NT tox inconclusive, IL-1B inflam inh -16, TDP1 cell noCPT inconclusive, DT40 TDP1 CPT inconclusive, HT1080 IDH1KD tx inconclusive and ELG1 DNA repair inconclusive.
For O=C(Nc1ccc([N+](=O)[O-])cc1)Nc1ccc(OC(F)F)c(Cl)c1 the results were HT1080-NT tox inconclusive, IL-1B inflam inh -89*, TDP1 cell noCPT 1.6µM*, DT40 TDP1 CPT 2.3µM*, HT1080 IDH1KD tx inconclusive and ELG1 DNA repair inconclusive.
O=c1c2ccccc2nc(COc2ccccc2)n1/N=C/c1ccco1 was read as HT1080-NT tox -3%, IL-1B inflam inh inconclusive, TDP1 cell noCPT 15µM*, DT40 TDP1 CPT inconclusive, HT1080 IDH1KD tx -1% and ELG1 DNA repair inconclusive.
Screening CCCN1CCC(=O)N([C@H](CO)Cc2ccccc2)CC1 returned HT1080-NT tox 2%, IL-1B inflam inh -21, TDP1 cell noCPT -11%, DT40 TDP1 CPT 1%, HT1080 IDH1KD tx -3% and ELG1 DNA repair inconclusive.
For Oc1ccc(C23CC4CC(CC(C4)C2)C3)cc1O the results were HT1080-NT tox -2%, IL-1B inflam inh inconclusive, TDP1 cell noCPT inconclusive, DT40 TDP1 CPT inconclusive, HT1080 IDH1KD tx -14% and ELG1 DNA repair 5%.
COC(=O)c1c(-c2ccccc2)c(-c2ccccc2)nn(C)c1=O was read as HT1080-NT tox -3%, IL-1B inflam inh 11, TDP1 cell noCPT inconclusive, DT40 TDP1 CPT inconclusive, HT1080 IDH1KD tx -5% and ELG1 DNA repair -4%.
For COc1cc(C(=O)NCC(c2ccccc2)N(C)C)ccc1OCC(=O)N1CCOCC1 (stereo not drawn) the results were HT1080-NT tox 12%, IL-1B inflam inh 2, TDP1 cell noCPT -11%, DT40 TDP1 CPT -6%, HT1080 IDH1KD tx 6% and ELG1 DNA repair -1%.
